This is an account of results in PubChem BioAssay (NCATS).

Records with an inconclusive call do not appear. Calls of active or inactive are those of the source. The call rests on the fitted dose curve; in most records, active means well fitted curve in the direction sought with a large enough effect; inconclusive means small, poorly fitted or top-dose-only effect, or another doubt; inactive means no such curve, though single readings can be large; an effect the other way counts as inactive or inconclusive.

Chain of Lysine-specific demethylase 5B (Homo sapiens) (Q9UGL1 whole entry, looked up): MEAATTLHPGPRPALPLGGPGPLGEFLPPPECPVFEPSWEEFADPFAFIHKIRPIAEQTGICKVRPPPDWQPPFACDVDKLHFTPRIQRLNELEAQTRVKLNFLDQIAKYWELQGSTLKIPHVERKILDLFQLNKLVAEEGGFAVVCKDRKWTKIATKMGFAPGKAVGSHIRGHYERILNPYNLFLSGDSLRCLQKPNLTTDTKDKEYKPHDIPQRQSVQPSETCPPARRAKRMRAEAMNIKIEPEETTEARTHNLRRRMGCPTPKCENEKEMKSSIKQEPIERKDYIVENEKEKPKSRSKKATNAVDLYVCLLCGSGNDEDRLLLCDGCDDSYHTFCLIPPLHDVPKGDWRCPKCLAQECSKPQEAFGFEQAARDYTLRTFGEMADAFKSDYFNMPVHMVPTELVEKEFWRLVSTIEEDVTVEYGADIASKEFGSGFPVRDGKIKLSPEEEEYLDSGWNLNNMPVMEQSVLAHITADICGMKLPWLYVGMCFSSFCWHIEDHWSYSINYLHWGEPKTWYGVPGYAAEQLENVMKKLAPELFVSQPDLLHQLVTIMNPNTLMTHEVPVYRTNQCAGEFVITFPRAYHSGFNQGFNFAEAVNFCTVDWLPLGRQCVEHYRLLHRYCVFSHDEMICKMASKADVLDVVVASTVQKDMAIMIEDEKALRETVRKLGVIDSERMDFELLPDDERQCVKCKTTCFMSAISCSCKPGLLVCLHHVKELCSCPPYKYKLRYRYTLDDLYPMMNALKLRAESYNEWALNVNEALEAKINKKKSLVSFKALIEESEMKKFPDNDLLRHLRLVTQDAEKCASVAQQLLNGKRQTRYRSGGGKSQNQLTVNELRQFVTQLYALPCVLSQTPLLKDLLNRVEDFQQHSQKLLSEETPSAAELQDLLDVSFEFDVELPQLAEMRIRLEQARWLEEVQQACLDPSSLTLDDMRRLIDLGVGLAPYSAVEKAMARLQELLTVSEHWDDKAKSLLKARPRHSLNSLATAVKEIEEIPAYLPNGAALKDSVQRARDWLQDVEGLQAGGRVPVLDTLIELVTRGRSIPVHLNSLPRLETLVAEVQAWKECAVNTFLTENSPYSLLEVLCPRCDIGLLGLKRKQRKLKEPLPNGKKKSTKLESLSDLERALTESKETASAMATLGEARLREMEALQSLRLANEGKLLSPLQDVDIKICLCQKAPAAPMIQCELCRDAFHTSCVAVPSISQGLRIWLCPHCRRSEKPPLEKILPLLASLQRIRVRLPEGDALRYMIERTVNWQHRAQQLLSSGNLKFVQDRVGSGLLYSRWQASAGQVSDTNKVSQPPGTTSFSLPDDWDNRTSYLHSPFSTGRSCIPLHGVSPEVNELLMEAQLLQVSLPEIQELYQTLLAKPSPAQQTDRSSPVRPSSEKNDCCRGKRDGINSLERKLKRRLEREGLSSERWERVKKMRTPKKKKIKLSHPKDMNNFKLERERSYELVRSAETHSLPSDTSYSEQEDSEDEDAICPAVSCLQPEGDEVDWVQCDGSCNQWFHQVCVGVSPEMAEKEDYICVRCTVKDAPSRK

The test system of the first experiment is Zika virus NS2B-NS3 protease. Description: Primary screen GU AMC qHTS for Zika virus inhibitors (AID 1347154).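 Further: 0% = no-inhibitor control and -100% = no-enzyme control; nearly all actives have a fitted effect of over 70% in size.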 The settings on record: Zika NS2B-NS3 unlinked protease, AMC fluorogenic substrate; series mostly up to 54.1 µM; activity change, negative = inhibition: at the top concentration. In a few lines:
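Unlinked Zika NS2B hydrophilic domain–NS3 protease complex at 25 nM in 10 mM Tris-HCl pH 8.0, 0.01% Tween 20, with an AMC peptide substrate. Fluorescence change (340/450 nm) over 15 min at room temperature, normalized to controls, fitted to 4-parameter Hill.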
A general note: In qHTS, concentration-response curves come from the screen itself.
Turning to `CNCC(O)c1ccc(O)cc1` (configuration not stated), the Potency result is “inactive”. In the case of `CC(=O)[C@H]1CC[C@H]2[C@@H]3CC[C@H]4C[C@](C)(O)CC[C@]4(C)[C@H]3CC[C@]12C`, the “activity change, negative = inhibition” value is 2.39% (inactive). Same read-out and setting: under `NCC(O)c1ccc(O)cc1` (configuration not stated) stands -5.67% (inactive). Consider `O=c1[nH]c2ccccc2n1C1CCN(CCCC(c2ccc(F)cc2)c2ccc(F)cc2)CC1`, for which the Potency result was “inactive”. The same measure, in the same setting: the value for `N[C@@H](Cc1ccc(N(CCCl)CCCl)cc1)C(=O)O` was “inactive”.

For a further experiment, the system named is Zika virus NS2B-NS3 protease (unlinked complex). Description: Primary screen GU Rhodamine qHTS for Zika virus inhibitors: Unlinked NS2B-NS3 protease assay (AID 1347159). Further: on the % scale 0 is the no-effect control and ±100 the full control effect; nearly all actives have a fitted effect of over 60% in size. The settings on record: Recombinant ZIKV NS2B-NS3 protease, Rhodamine110 substrate fluorescence; series mostly up to 107 µM; activity change, negative = inhibition: at the top concentration. In short, it runs like this:
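Buffer 10 mM Tris-HCl pH 8.0, 0.01% Tween 20. Unlinked protease 25 nM; compound preincubation 15 min, RT, protected from light. Substrate Rhod110, 1.5 microM; ~15% conversion in 15 min.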
Regarding `C[C@@H]1O[C@@H](O[C@H]2C[C@@H](O)[C@]3(CO)[C@H]4[C@H](O)C[C@]5(C)[C@@H](C6=CC(=O)OC6)CC[C@]5(O)[C@@H]4CC[C@]3(O)C2)[C@H](O)[C@H](O)[C@H]1O`, the “activity change, negative = inhibition” value was 14.2% [at 57.1 µM] (inactive).

As to `C[C@H]1O[C@@H](O[C@H]2[C@@H](O)C[C@H](O[C@H]3[C@@H](O)C[C@H](O[C@H]4CC[C@@]5(C)[C@H](CC[C@@H]6[C@@H]5CC[C@]5(C)[C@@H](C7=CC(=O)OC7)CC[C@]65O)C4)O[C@@H]3C)O[C@@H]2C)C[C@H](O)[C@@H]1O`, the “activity change, negative = inhibition” value was 15.1% [at 32.5 µM] (inactive). Still for that read-out and setting: under `O=c1[nH]c2ccccc2n1C1CCN(CCCC(c2ccc(F)cc2)c2ccc(F)cc2)CC1` stands 11.5% (inactive).

The subject of the next experiment is Zika virus NS2B-NS3 protease (linked construct). The experiment in a line: Primary screen NINDS Rhodamine qHTS for Zika virus inhibitors (AID 1347160). Further: on the % scale 0 is the no-effect control and ±100 the full control effect; nearly all actives have a fitted effect of over 55% in size. The note with it: purified NS2B-NS3 protease, Rhodamine110 substrate fluorescence; series mostly up to 57.1 µM; activity change, negative = inhibition: at the top concentration. In short, it runs like this:
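Aprotinin served as in-plate control. Conditions: 25 nM linked NS2B-NS3, pH 8.0 Tris buffer, titrated compounds, 15 min preincubation and 15 min reaction with 1.5 microM Rhod110 substrate at room temperature.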
Take `C[C@@H]1O[C@@H](O[C@H]2C[C@@H](O)[C@]3(CO)[C@H]4[C@H](O)C[C@]5(C)[C@@H](C6=CC(=O)OC6)CC[C@]5(O)[C@@H]4CC[C@]3(O)C2)[C@H](O)[C@H](O)[C@H]1O`: the “activity change, negative = inhibition” value was -2.08% [at 33.1 µM] (inactive).

On to `C[C@H]1O[C@@H](O[C@H]2[C@@H](O)C[C@H](O[C@H]3[C@@H](O)C[C@H](O[C@H]4CC[C@@]5(C)[C@H](CC[C@@H]6[C@@H]5CC[C@]5(C)[C@@H](C7=CC(=O)OC7)CC[C@]65O)C4)O[C@@H]3C)O[C@@H]2C)C[C@H](O)[C@@H]1O`, for which the “activity change, negative = inhibition” value is 1.52% [at 15.1 µM] (inactive). The same measure, in the same setting: under `NCC(O)c1ccc(O)cc1` (configuration not stated) stands 17.6% [at 112 µM] (inactive); under `O=c1[nH]c2ccccc2n1C1CCN(CCCC(c2ccc(F)cc2)c2ccc(F)cc2)CC1`, 282% (inactive).

A further experiment addresses Lysine-specific demethylase 5B (Homo sapiens) (UniProt Q9UGL1). The experiment in a line: Optimization screen for KDM5B Histone Demethylases FDH coupled qHTS against the LOPAC library (AID 1347166). Further: 0% is about no effect. The note with it: KDM5B demethylation, FDH-coupled NADH fluorescence (FDH is formaldehyde dehydrogenase); series mostly up to 57.5 µM; activity, negative = inhibition: at the top concentration. In a few lines: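 KDM5BDeltaAP (200nM final) in 50mM HEPES pH 7.5, 0.01% Tween-20 was preincubated with compound for 10 min at room temperature. A substrate mix of 12.5uM H3K4Me3, 25uM a-ketoglutarate, ascorbate, Fe2+, NAD+ and formaldehyde dehydrogenase was then added. NADH fluorescence (340/450 nm) was read initially and after 30 min.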
Consider `c1ccc2c(c1)OCC(C1=NCCN1)O2` (configuration not stated), for which the “activity, negative = inhibition” value is -22.7% (inactive). The same measure, in the same setting: under `Cc1cccc(C)c1NC(=O)CN1CCCC1=O` stands -8.88% (inactive); under `Cc1cccc(C)c1NC1=NCCCS1`, -0.828% (inactive); under `NCC1(CC(=O)O)CCCCC1`, -4.08% (inactive).

Take `Nc1ccncc1`: the “activity, negative = inhibition” value is -3.57% (inactive).

As for `CC(=O)[C@H]1CC[C@H]2[C@@H]3CC[C@H]4C[C@H](O)CC[C@]4(C)[C@H]3C(=O)C[C@]12C`, the “activity, negative = inhibition” value is -0.698% (inactive). Still for that read-out and setting: the value for `NCC(CC(=O)O)c1ccc(Cl)cc1` (configuration not stated) was -13.8% (inactive); that for `CCC1(C2=NCCN2)Cc2ccccc2O1` (configuration not stated) was -0.71% (inactive). On to `O=c1[nH]c2ccccc2n1CCCN1CCC(n2c(=O)[nH]c3cc(Cl)ccc32)CC1`, for which the “activity, negative = inhibition” value was -1.15% (inactive). Still for that read-out and setting: under `c1ccc(C2CC2)c(OCC2=NCCN2)c1` stands -6.99% (inactive); under `COc1ccc(C(CN(C)C)C2(O)CCCCC2)cc1` (configuration not stated), -0.263% (inactive). Same read-out and setting: under `O=C1NCN(c2ccccc2)C12CCN(CC1COc3ccccc3O1)CC2` (configuration not stated) stands -5.23% (inactive); under `C=C(C)[C@H]1Cc2c(ccc3c2O[C@@H]2COc4cc(OC)c(OC)cc4[C@@H]2C3=O)O1`, -18.9% (inactive); under `CC(CCc1ccccc1)NC(C)C(O)c1ccc(O)cc1` (configuration not stated), -3.05% (inactive). As for `C[C@@H]1O[C@@H](O[C@H]2C[C@@H](O)[C@]3(CO)[C@H]4[C@H](O)C[C@]5(C)[C@@H](C6=CC(=O)OC6)CC[C@]5(O)[C@@H]4CC[C@]3(O)C2)[C@H](O)[C@H](O)[C@H]1O`, the “activity, negative = inhibition” value is -6.4% (inactive). On to `NN=C(N)N`, for which the molecule was classed as inactive.

As for `CNCC(O)c1ccc(O)cc1` (configuration not stated), the “activity, negative = inhibition” value was -16.3% (inactive). Same read-out and setting: the value for `CC(=O)[C@H]1CC[C@H]2[C@@H]3CC[C@H]4C[C@](C)(O)CC[C@]4(C)[C@H]3CC[C@]12C` was -3.98% (inactive); that for `NCC(O)c1ccc(O)cc1` (configuration not stated) was -6.03% (inactive).

For `O=c1[nH]c2ccccc2n1C1CCN(CCCC(c2ccc(F)cc2)c2ccc(F)cc2)CC1`, the “activity, negative = inhibition” value is -20.6% (inactive).
